These results are taken from PubChem BioAssay (EPA / NIEHS).

Read-out in experiment [1]: Macrophage colony-stimulating factor (MCSF), CSF1 (gene 1435)
Kind of experiment: BSK_hDFCGF_MCSF: BioMAP Diversity Plus: hDFCGF Assay for Macrophage colony-stimulating factor (MCSF) Biomarker Activity (AID 2283060). Particulars: primary human foreskin fibroblasts; actives raise or lower the signal. In a few lines:
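Human foreskin primary fibroblasts were treated with test chemical for 24 h, and M-CSF was then measured by ELISA. Data were fitted bidirectionally against DMSO as the negative control and activity baseline.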

Experiment [2] in a line: BSK_hDFCGF_SRB: Viability Assessment in the BioMAP Diversity Plus: hDFCGF Assay (AID 2283061).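 Further: cells exposed to compound for 24 h before the read.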 The following applies: primary human foreskin fibroblasts. In a few lines: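 Human foreskin primary fibroblasts were treated with compound and assessed 24 h after dosing. Total protein was measured by sulforhodamine B staining (0.1% SRB after 10% TCA fixation, 560 nm read) as a cytotoxicity marker, with bidirectional fitting against DMSO baseline.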

Read-out in experiment [3]: TIMP metallopeptidase inhibitor 1 (TIMP1), TIMP1 (gene 7076)
Kind of experiment: BSK_hDFCGF_TIMP1: BioMAP Diversity Plus: hDFCGF Assay for TIMP metallopeptidase inhibitor 1 (TIMP1) Biomarker Activity (AID 2283062). The following applies: primary human foreskin fibroblasts; actives raise or lower the signal. In a few lines: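 Primary human foreskin fibroblasts in the hDFCGF system were dosed with compound for 24 h, then TIMP-1 was measured by ELISA. Activity was fitted bidirectionally relative to DMSO control; parallel SRB staining assessed cytotoxicity.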

Read-out in experiment [4]: Monokine induced gamma interferon (MIG), CXCL9 (gene 4283)
Put plainly: BSK_hDFCGF_MIG: BioMAP Diversity Plus: hDFCGF Assay for Monokine induced gamma interferon (MIG) Biomarker Activity (AID 2283063). Particulars: primary human foreskin fibroblasts; actives raise or lower the signal. In a few lines:
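ELISA read-out of MIG from primary human dermal fibroblasts 24 h post-dosing. Gain or loss of signal fitted bidirectionally, DMSO as baseline.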

Read-out in experiment [5]: Matrix Metallopeptidase 1 (MMP1), MMP1 (gene 4312)
Kind of experiment: BSK_hDFCGF_MMP1: BioMAP Diversity Plus: hDFCGF Assay for Matrix Metallopeptidase 1 (MMP1) Biomarker Activity (AID 2283064). Particulars: primary human foreskin fibroblasts; actives raise or lower the signal. In a few lines:
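hDFCGF primary fibroblasts (human foreskin); chemical added; 24 h; MMP1 by ELISA; bidirectional fit vs DMSO.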

Read-out in experiment [6]: Vascular cell adhesion molecule 1 (VCAM1), VCAM1 (gene 7412)
Kind of experiment: BSK_hDFCGF_VCAM1: BioMAP Diversity Plus: hDFCGF Assay for Vascular cell adhesion molecule 1 (VCAM1) Biomarker Activity (AID 2283065).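 On AC50: VCAM-1 protein level quantified by ELISA after 24 h chemical exposure.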 The following applies: primary human foreskin fibroblasts; actives raise or lower the signal. In a few lines:
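Primary human foreskin fibroblasts (hDFCGF system) were dosed with chemical and VCAM-1 was measured by ELISA 24 h later. Bidirectional curve fitting used DMSO as negative control and activity baseline.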

Read-out in experiment [7]: Plasminogen activator inhibitor-1 (PAI1), SERPINE1 (gene 5054)
Put plainly: BSK_hDFCGF_PAI1: BioMAP Diversity Plus: hDFCGF Assay for Plasminogen activator inhibitor-1 (PAI1) Biomarker Activity (AID 2283066). Particulars: primary human foreskin fibroblasts; actives raise or lower the signal. In a few lines:
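Human foreskin fibroblasts in the hDFCGF system were dosed with compound for 24 h; PAI-1 was quantified by ELISA. Bidirectional curve fitting used DMSO as negative control and baseline.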

Read-out in experiment [8]: Intercellular Adhesion Molecule 1 (ICAM1), ICAM1 (gene 3383)
Kind of experiment: BSK_KF3CT_ICAM1: BioMAP Diversity Plus: KF3CT Assay for Intercellular Adhesion Molecule 1 (ICAM1) Biomarker Activity (AID 2283067). Particulars: primary human keratinocytes with fibroblasts; actives raise or lower the signal. In a few lines:
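Human keratinocyte plus foreskin fibroblast primary co-culture was exposed to chemical for 24 h. ICAM-1 was then quantified by ELISA, and the data were fit bidirectionally against DMSO as the negative control and baseline.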

Read-out in experiment [9]: Interferon-gamma inducible Protein 10 (IP10), CXCL10 (gene 3627)
Put plainly: BSK_KF3CT_IP10: BioMAP Diversity Plus: KF3CT Assay for Interferon-gamma inducible Protein 10 (IP10) Biomarker Activity (AID 2283068). Particulars: primary human keratinocytes with fibroblasts; actives raise or lower the signal. In a few lines:
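ELISA read-out of IP-10 after 24 h chemical dosing of human skin primary co-culture (keratinocytes, foreskin fibroblasts). Gain or loss of signal relative to DMSO, bidirectional curve fit.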

A short description of experiment [10]: BSK_KF3CT_SRB: Viability Assessment in the BioMAP Diversity Plus: KF3CT Assay (AID 2283069).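 Further: fitted for both signal gain and loss against DMSO baseline.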 The following applies: primary human keratinocytes with fibroblasts. In a few lines:
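Keratinocytes co-cultured with foreskin fibroblasts (human primary); chemical added, 24 h; fix 10% TCA, stain 0.1% SRB, A560. Bidirectional fit vs DMSO.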

Read-out in experiment [11]: Interleukin-1 alpha (IL1a), IL1A (gene 3552)
Put plainly: BSK_KF3CT_IL1a: BioMAP Diversity Plus: KF3CT Assay for Interleukin-1 alpha (IL1a) Biomarker Activity (AID 2283070). Particulars: primary human keratinocytes with fibroblasts; actives raise or lower the signal. In a few lines:
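Chemicals were dosed onto co-cultured human keratinocytes and foreskin fibroblasts, IL-1a was quantified by ELISA at 24 h, and activity was fitted in both directions relative to DMSO controls.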

Read-out in experiment [12]: TIMP metallopeptidase inhibitor 2 (TIMP2), TIMP2 (gene 7077)
Kind of experiment: BSK_KF3CT_TIMP2: BioMAP Diversity Plus: KF3CT Assay for TIMP metallopeptidase inhibitor 2 (TIMP2) Biomarker Activity (AID 2283071). The following applies: primary human keratinocytes with fibroblasts; actives raise or lower the signal. In a few lines: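 Human primary keratinocyte/foreskin fibroblast co-culture dosed with chemical and sampled at 24 h. TIMP-2 levels quantified by ELISA; bidirectional fitting against DMSO negative control as baseline.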

Read-out in experiment [13]: C-C motif chemokine 2 (Homo sapiens) (UniProt P13500)
Put plainly: BSK_KF3CT_MCP1: BioMAP Diversity Plus: KF3CT Assay for Monocyte Chemoattractant Protein 1 (MCP1/CCL2) Biomarker Activity (AID 2283073). The following applies: primary human keratinocytes with fibroblasts; actives raise or lower the signal. In a few lines:
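Human keratinocyte plus foreskin fibroblast primary co-culture exposed to chemical for 24 h. MCP-1 levels measured by ELISA. Bidirectional curve fitting relative to DMSO negative control as baseline.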

Read-out in experiment [14]: Matrix Metallopeptidase 9 (MMP9), MMP9 (gene 4318)
Put plainly: BSK_KF3CT_MMP9: BioMAP Diversity Plus: KF3CT Assay for Matrix Metallopeptidase 9 (MMP9) Biomarker Activity (AID 2283074).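 On AC50: MMP9 protein level quantified by ELISA in the co-culture.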 Particulars: primary human keratinocytes with fibroblasts; actives raise or lower the signal. In a few lines: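 Human keratinocyte/foreskin fibroblast co-culture; compound added; 24 h; MMP-9 by ELISA; bidirectional fit vs DMSO baseline.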

Read-out in experiment [15]: urokinase plasminogen activator (uPA), PLAU (gene 5328)
Put plainly: BSK_KF3CT_uPA: BioMAP Diversity Plus: KF3CT Assay for urokinase plasminogen activator (uPA) Biomarker Activity (AID 2283075). Particulars: primary human keratinocytes with fibroblasts; actives raise or lower the signal. In a few lines:
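ELISA readout of uPA, analyzed for signal gain or loss relative to DMSO, from a human primary keratinocyte–foreskin fibroblast co-culture measured 24 h after chemical treatment.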

Read-out in experiment [16]: CD40, CD40 (gene 958)
Kind of experiment: BSK_LPS_CD40: BioMAP Diversity Plus: LPS Assay for CD40 Biomarker Activity (AID 2283076). Particulars: primary human HUVEC with PBMC; actives raise or lower the signal. In a few lines:
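Primary human umbilical vein endothelial cells co-cultured with peripheral blood mononuclear cells, LPS-stimulated, were dosed with chemical and read 24 h later. CD40 levels were measured by ELISA and fitted bidirectionally against DMSO as negative control and baseline.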

Read-out in experiment [17]: E-selectin (Homo sapiens) (UniProt P16581)
Kind of experiment: BSK_LPS_Eselectin: BioMAP Diversity Plus: LPS Assay for Eselectin Biomarker Activity (AID 2283077). The following applies: primary human HUVEC with PBMC; actives raise or lower the signal. In a few lines: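 Human umbilical vein endothelial cells co-cultured with peripheral blood mononuclear cells under LPS stimulation; E-selectin measured by ELISA 24 h after chemical dosing. Activity fitted bidirectionally against DMSO as negative control and baseline.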

Read-out in experiment [18]: Interleukin-8 (IL8), CXCL8 (gene 3576)
Kind of experiment: BSK_LPS_IL8: BioMAP Diversity Plus: LPS Assay for Interleukin-8 (IL8) Biomarker Activity (AID 2283078). Particulars: primary human HUVEC with PBMC; actives raise or lower the signal. In a few lines: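 Human umbilical vein endothelial cells co-cultured with PBMC were stimulated with LPS; IL-8 levels were measured by ELISA 24 h after chemical dosing. Activity was fitted bidirectionally against DMSO as negative control and baseline.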

Experiment [19] is described as follows: BSK_LPS_SRB: Viability Assessment in the BioMAP Diversity Plus: LPS Assay (AID 2283079).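 Further: total protein by sulforhodamine B absorbance as a cytotoxicity measure; measured one day after compound addition; fitted in both directions against DMSO so loss or gain of signal counts.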 Particulars: primary human HUVEC with PBMC. In a few lines: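 Human umbilical vein endothelial cells co-cultured with PBMC (LPS system) were dosed for 24 h. Total protein was stained with 0.1% sulforhodamine B after 10% TCA fixation, read at 560 nm, and fitted bidirectionally against DMSO baseline.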

Read-out in experiment [20]: Interleukin-1 alpha (IL1a), IL1A (gene 3552)
Put plainly: BSK_LPS_IL1a: BioMAP Diversity Plus: LPS Assay for Interleukin-1 alpha (IL1a) Biomarker Activity (AID 2283080). Particulars: primary human HUVEC with PBMC; actives raise or lower the signal. In a few lines: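 Human umbilical vein endothelial cells co-cultured with peripheral blood mononuclear cells were LPS-stimulated and exposed to test chemicals for 24 h. IL-1 alpha was quantified by ELISA, with bidirectional curve fitting against DMSO as the negative control and baseline.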

Values joined by “and” are separate entries in the source; they are usually repeats but may differ in a detail not shown here. Equal values may be shown once. Some structures have more than one record in an assay (separate samples or runs), and their calls can disagree. Active and inactive are the calls of the source. How the source made its calls: active means hit-call score of the fitted dose curve at least 0.9, where 1 is the maximum; inactive means score below 0.9.

Chain of E-selectin (Homo sapiens) (P16581 whole entry, looked up): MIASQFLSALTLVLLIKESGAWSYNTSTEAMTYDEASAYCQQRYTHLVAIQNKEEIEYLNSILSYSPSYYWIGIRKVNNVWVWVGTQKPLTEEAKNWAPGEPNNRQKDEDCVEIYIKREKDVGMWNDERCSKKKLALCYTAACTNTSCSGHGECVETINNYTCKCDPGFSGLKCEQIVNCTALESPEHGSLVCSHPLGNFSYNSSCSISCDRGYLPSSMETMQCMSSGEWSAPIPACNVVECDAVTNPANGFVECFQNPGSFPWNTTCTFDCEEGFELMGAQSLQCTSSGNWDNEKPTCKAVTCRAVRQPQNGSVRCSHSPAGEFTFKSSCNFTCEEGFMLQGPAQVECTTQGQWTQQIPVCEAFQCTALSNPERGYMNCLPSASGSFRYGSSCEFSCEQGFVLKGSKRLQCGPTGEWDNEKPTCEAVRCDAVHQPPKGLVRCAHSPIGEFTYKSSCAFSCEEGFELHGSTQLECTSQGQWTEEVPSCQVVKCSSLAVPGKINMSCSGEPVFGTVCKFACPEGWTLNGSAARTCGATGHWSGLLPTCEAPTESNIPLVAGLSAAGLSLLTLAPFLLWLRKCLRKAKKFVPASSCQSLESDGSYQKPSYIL

With `O=C(O)C(F)(F)OC(F)(F)C(F)(F)OC(F)(F)C(F)(F)OC(F)(F)F`, the outcome in [1], in experiment [2], in [3], in experiment [4], in experiment [5] and in experiment [6] was inactive. In addition, the outcome in experiment [7], in experiment [8], in experiment [9], in experiment [10], in experiment [11] and in [12] was inactive. The result in experiment [13], in experiment [14], in [15], in experiment [16], in [17] and in experiment [18] was inactive. The outcome in experiment [19] and in experiment [20] was inactive. The AC50 (commonly the midpoint of the concentration-response curve, whichever way the signal moves) in experiment [18] was 9.98 µM (active) and 20 µM (active).
Turning to `Cc1ccc(S(=O)(=O)C(I)I)cc1`, the concentration at half-maximal activity (AC50) was 2.36 µM (active) in experiment [1]; 2.63 µM (active) in experiment [2]; 1.62 µM (active) in [3]; 2.68 µM (active) in [4]; 2.22 µM (active) in experiment [5]; 0.942 µM (active) in [6]. Also, the concentration at half-maximal activity (AC50) in experiment [7] is 2.41 µM (active); in [8], 3.07 µM (active); in experiment [9], 7.09 µM (active); in experiment [10] it was 5.19 µM (active); in experiment [11] it was 2.47 µM (active); in [12] it was 2.35 µM (active). Moreover, the AC50 in experiment [13] was 2.71 µM (active); in experiment [14], 5.24 µM (active); in experiment [15], 6.22 µM (active); in experiment [16], 2.38 µM (active); in experiment [17] it was 3.3 µM (active); in experiment [18] it was 4.27 µM (active). Also, the AC50 in [19] is 5.31 µM (active); in experiment [20], 1.92 µM (active).
With `Cc1cc(C)c(O)c(C(C)(C)C)c1`, the AC50 in [1] was 34.4 µM (active); in [2], 35.2 µM (active); in experiment [3] it was 30.1 µM (active); in experiment [4] it was 32.8 µM (active); in experiment [5] it was 34 µM (active); in experiment [6] it was 34.7 µM (active). Moreover, the AC50 in [7] was 30.9 µM (active); in [8], 35.1 µM (active); in experiment [9], 34.2 µM (active); in experiment [10], 33.5 µM (active); in experiment [11], 31.1 µM (active); in experiment [12] it was 28.8 µM (active). Also, the half-maximal activity concentration (AC50) in experiment [13] was 32.8 µM (active); in [14] it was 30.2 µM (active); in [15] it was 30.9 µM (active); in [16], 30.9 µM (active); in experiment [17], 32.1 µM (active); in experiment [19], 36.3 µM (active). Also, in experiment [20], the concentration at half-maximal activity (AC50) was 32.7 µM (active). In addition, the result in [18] was inactive.
